Compounds without any hit were thinned out: in the full panel of roughly 83,000, 20% have a hit.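 Each cell line was grown in a 96-well plate and treated with one concentration of compound for 48 hours. Values below 10 were considered active.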 Values without a mark were called inactive. The source made the active and inactive calls.

Holding throughout (assay): NCI-60 one-dose screen, 48 h (100 = growth as untreated, 0 = no growth, -100 = all killed)
The test system of one experiment is SK-MEL-2 melanoma. The following applies: 10 µM unless noted.
For the next experiment, the system named is EKVX NSCLC. The following applies: 10 µM unless noted.
The test system of a further experiment is SN12C renal. The note with it: 10 µM unless noted.
Another experiment deals with UO-31 renal. The note with it: 10 µM unless noted.
In the next experiment the test system is TK-10 renal. The following applies: 10 µM unless noted.
Another experiment relates to CAKI-1 renal. The note with it: 10 µM unless noted.
In the next experiment the test system is A498 renal. The following applies: 10 µM unless noted.
A further experiment deals with CCRF-CEM leukemia. The following applies: 10 µM unless noted.
The test system of the next experiment is MOLT-4 leukemia. The note with it: 10 µM unless noted.
For a further experiment, the system named is SR leukemia. The note with it: 10 µM unless noted.
For a further experiment, the system named is RPMI-8226 leukemia. The note with it: 10 µM unless noted.
The next experiment has as its system OVCAR-8 ovarian. The following applies: 10 µM unless noted.
Another experiment has as its system OVCAR-5 ovarian. The note with it: 10 µM unless noted.
The test system of a further experiment is OVCAR-4 ovarian. The following applies: 10 µM.
The subject of a further experiment is SK-OV-3 ovarian. The note with it: 10 µM unless noted.
A further experiment has as its system IGROV1 ovarian. The note with it: 10 µM unless noted.
The next experiment relates to OVCAR-3 ovarian. The following applies: 10 µM unless noted.
Another experiment concerns NCI/ADR-RES ovarian. The note with it: 10 µM unless noted.
In another experiment the test system is HS 578T breast. The note with it: 10 µM unless noted.

Consider `COc1ccc(C(=O)CSc2nnc(-c3cc(-c4ccccc4)nc4ccccc34)o2)cc1`, for which the growth in the experiment with SK-MEL-2 melanoma is 129%; with EKVX NSCLC it was 109%; in the experiment on SN12C renal it was 97.3%; with UO-31 renal, 96%; with TK-10 renal it was 116%; in the experiment on CAKI-1 renal, 95.7%. Besides, the growth with A498 renal was 100%; in the experiment with CCRF-CEM leukemia, 112%; with MOLT-4 leukemia, 120%; with SR leukemia, 96.3%; in the experiment with RPMI-8226 leukemia it was 121%; with OVCAR-8 ovarian, 103%. Also, the growth in the experiment with OVCAR-5 ovarian was 105%; in the experiment on OVCAR-4 ovarian it was 107%; with SK-OV-3 ovarian, 119%; in the experiment with IGROV1 ovarian it was 102%; in the experiment on OVCAR-3 ovarian, 109%; in the experiment on NCI/ADR-RES ovarian, 103%.
Turning to `CCCCCC1CCCCN1C(=O)OCCCC` (centres undefined), the growth with SK-MEL-2 melanoma was 102%; in the experiment on EKVX NSCLC, 89.1%; in the experiment on SN12C renal it was 73.3%; in the experiment with UO-31 renal, 84.3%; in the experiment on TK-10 renal, 95.6%; in the experiment with CAKI-1 renal, 79.7%. The growth in the experiment with A498 renal was 88.1%; in the experiment with CCRF-CEM leukemia, 84.6%; in the experiment with MOLT-4 leukemia, 99.5%; in the experiment with SR leukemia, 108%; with RPMI-8226 leukemia, 73.2%; in the experiment on OVCAR-8 ovarian, 106%. The growth in the experiment with OVCAR-5 ovarian was 101%; in the experiment with OVCAR-4 ovarian, 103%; in the experiment on SK-OV-3 ovarian, 105%; in the experiment on OVCAR-3 ovarian it was 104%; in the experiment with HS 578T breast it was 122%; in the experiment with NCI/ADR-RES ovarian, 91.8%.
In the case of `Cc1ccc2c(c1)/C(=N\N=C/c1cn(C(C)C)c3ccccc13)C(=O)N2`, the growth in the experiment with SK-MEL-2 melanoma is 81.2%; in the experiment with EKVX NSCLC, 61.9%; in the experiment on SN12C renal, 56.4%; in the experiment on UO-31 renal it was 57.8%; with TK-10 renal, 81.4%; in the experiment with CAKI-1 renal, 64.4%. Moreover, the growth is 86.1% in the experiment on A498 renal; 6.69% (active) with CCRF-CEM leukemia; -10% (active) in the experiment on MOLT-4 leukemia; -9.77% (active) in the experiment on SR leukemia; 0.866% (active) with RPMI-8226 leukemia; 54.5% in the experiment on OVCAR-8 ovarian. The growth in the experiment with OVCAR-5 ovarian was 70.2%; in the experiment on OVCAR-4 ovarian, 37.7%; in the experiment on SK-OV-3 ovarian, 89.2%; in the experiment with IGROV1 ovarian it was 48.1%; in the experiment on OVCAR-3 ovarian, -2.36% (active); with HS 578T breast it was 73.9%. The growth with NCI/ADR-RES ovarian was 79%.
Regarding `COc1cc(-c2nc(SCCC(C)C)nc(Nc3ccccc3)c2C#N)cc(OC)c1OC`, the growth in the experiment with SK-MEL-2 melanoma is 103%; with EKVX NSCLC, 100%; with SN12C renal, 89.5%; in the experiment on UO-31 renal it was 68.4%; in the experiment with TK-10 renal it was 110%; with CAKI-1 renal, 72.4%. The growth with A498 renal is 69.9%; in the experiment on CCRF-CEM leukemia, 88.6%; in the experiment on MOLT-4 leukemia it was 84.3%; in the experiment with SR leukemia, 79.8%; in the experiment on RPMI-8226 leukemia, 92.2%; with OVCAR-8 ovarian it was 97.7%. The growth in the experiment on OVCAR-5 ovarian was 99.4%; in the experiment on OVCAR-4 ovarian, 88.3%; in the experiment on SK-OV-3 ovarian, 107%; in the experiment with IGROV1 ovarian, 100%; in the experiment on OVCAR-3 ovarian it was 103%; with HS 578T breast, -8.69% (active). Further, the growth in the experiment on NCI/ADR-RES ovarian was 95.5%.
With `CNC(=O)c1cc(Oc2ccc3nc(NC(=O)c4ccc5ncccc5c4)sc3c2)ccn1`, the growth in the experiment with SK-MEL-2 melanoma was 86.2%; in the experiment with EKVX NSCLC it was 87.5%; in the experiment on SN12C renal, 92.6%; in the experiment with UO-31 renal it was 77%; with TK-10 renal it was 90.5%; in the experiment with CAKI-1 renal, 89.9%. For the same compound, the growth is 88.3% in the experiment on A498 renal; 91% in the experiment with CCRF-CEM leukemia; 94.2% in the experiment on MOLT-4 leukemia; 88.8% in the experiment on SR leukemia; 71.9% with RPMI-8226 leukemia; 100% in the experiment on OVCAR-8 ovarian. Besides, the growth with OVCAR-5 ovarian was 106%; with OVCAR-4 ovarian it was 87.4%; in the experiment with IGROV1 ovarian, 93.3%; in the experiment with OVCAR-3 ovarian it was 98.9%; with HS 578T breast, 108%; in the experiment on NCI/ADR-RES ovarian it was 88.8%.
Consider `COc1cc2c(c(Br)c1N)-c1cc(Br)c(N)cc1C2=O`, for which the growth in the experiment with SK-MEL-2 melanoma is 108%; with EKVX NSCLC, 34.8%; in the experiment on SN12C renal it was 39.9%; with UO-31 renal, 51.7%; with TK-10 renal it was 27.2%; in the experiment on CAKI-1 renal it was 74.3%. The growth in the experiment on A498 renal is 61.7%; in the experiment with CCRF-CEM leukemia, 86%; with MOLT-4 leukemia it was 97.2%; with SR leukemia, 47.2%; with RPMI-8226 leukemia, 85.9%; in the experiment with OVCAR-8 ovarian it was 29.1%. For the same compound, the growth was 16.3% in the experiment on OVCAR-5 ovarian; 22.2% in the experiment with OVCAR-4 ovarian; 74.5% with SK-OV-3 ovarian; 31.9% in the experiment with IGROV1 ovarian; 83.4% in the experiment on OVCAR-3 ovarian; 38.1% in the experiment on HS 578T breast.
Take `O=C(NCCCCCCCNC(=O)OCc1ccc2c(Cl)cc(Cl)c(O)c2n1)OCc1ccc2c(Cl)cc(Cl)c(O)c2n1`: the growth in the experiment on SK-MEL-2 melanoma is -70.6% (active); in the experiment on EKVX NSCLC it was -45.8% (active); in the experiment with SN12C renal, -76.5% (active); with UO-31 renal it was -100% (active); in the experiment on TK-10 renal it was -80.7% (active); with CAKI-1 renal, -93.4% (active). The growth in the experiment on A498 renal is -80.6% (active); in the experiment on CCRF-CEM leukemia, 4.67% (active); with MOLT-4 leukemia it was -2.43% (active); in the experiment with SR leukemia, 6.26% (active); in the experiment with RPMI-8226 leukemia, -15.5% (active); in the experiment with OVCAR-8 ovarian, -8.93% (active). In addition, the growth with OVCAR-5 ovarian is -76.8% (active); in the experiment on SK-OV-3 ovarian, 35%; with IGROV1 ovarian, -86.2% (active); in the experiment with OVCAR-3 ovarian, -87.2% (active); in the experiment on HS 578T breast, -9.29% (active); in the experiment on NCI/ADR-RES ovarian, -29.5% (active).
Consider `c1nc(N2CCOCC2)c2[nH]ccc2n1`, for which the growth in the experiment on SK-MEL-2 melanoma is 96%; in the experiment on EKVX NSCLC, 103%; in the experiment on SN12C renal it was 104%; in the experiment on UO-31 renal, 87.6%; with A498 renal it was 96.3%; in the experiment with CCRF-CEM leukemia it was 107%. Further, the growth with MOLT-4 leukemia is 94%; in the experiment with SR leukemia it was 92%; with RPMI-8226 leukemia it was 94.1%; in the experiment on OVCAR-8 ovarian it was 106%; in the experiment with OVCAR-5 ovarian, 116%; in the experiment with OVCAR-4 ovarian, 106%. The growth in the experiment with SK-OV-3 ovarian is 110%; with IGROV1 ovarian, 112%; with OVCAR-3 ovarian, 118%; in the experiment on HS 578T breast it was 96.7%.
